# Tests used:
# Assay in all cases: DAPPL (digital affinity profiling via proximity ligation, sequencing); 10 mM Tris-HCl pH 7.5, 50 mM NaCl, 1 mM DTT, 4% glycerol, room temperature, 30 min; GST-TFs on glutathione beads, 16-mer random dsDNA library, 0.1% formaldehyde crosslink after washing; high values mean tight binding
# FEV = biological target: T1, FEV (Homo sapiens, UniProt Q99581 1-238); conditions: protein: recombinant; tags: N-terminal GST; dsDNA, one strand shown
# T1 sequence: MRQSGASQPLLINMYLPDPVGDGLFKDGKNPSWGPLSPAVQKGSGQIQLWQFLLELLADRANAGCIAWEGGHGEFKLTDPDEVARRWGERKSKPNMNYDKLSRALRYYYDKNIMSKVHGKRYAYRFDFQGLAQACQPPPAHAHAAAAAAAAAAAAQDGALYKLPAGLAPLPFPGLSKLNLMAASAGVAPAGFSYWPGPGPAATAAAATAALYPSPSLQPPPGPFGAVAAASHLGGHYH
# Method in brief: (§1)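 In yeast, human transcription factors were expressed with a GST fusion, then pulled down on glutathione beads and given DNA barcodes. Pooled with a tag-only sample, they were exposed to 200 nmole of a 16-mer random double-stranded DNA library (Tris/NaCl/DTT/glycerol buffer, room temperature, 30 min), washed, crosslinked with 0.1% formaldehyde, proximity-ligated using BsaI/T4 ligase for 1 h at 37 °C, PCR-amplified and read on an Illumina NextSeq500. Each hexamer's frequency of reads for a factor, divided by the matching frequency for the tag-only sample, gives the binding signal.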
# ETV5 = ETV5 (Homo sapiens, UniProt P41161 1-510); conditions: protein: recombinant; tags: N-terminal GST; dsDNA, one strand shown
# Chain of ETV5 (P41161 whole entry): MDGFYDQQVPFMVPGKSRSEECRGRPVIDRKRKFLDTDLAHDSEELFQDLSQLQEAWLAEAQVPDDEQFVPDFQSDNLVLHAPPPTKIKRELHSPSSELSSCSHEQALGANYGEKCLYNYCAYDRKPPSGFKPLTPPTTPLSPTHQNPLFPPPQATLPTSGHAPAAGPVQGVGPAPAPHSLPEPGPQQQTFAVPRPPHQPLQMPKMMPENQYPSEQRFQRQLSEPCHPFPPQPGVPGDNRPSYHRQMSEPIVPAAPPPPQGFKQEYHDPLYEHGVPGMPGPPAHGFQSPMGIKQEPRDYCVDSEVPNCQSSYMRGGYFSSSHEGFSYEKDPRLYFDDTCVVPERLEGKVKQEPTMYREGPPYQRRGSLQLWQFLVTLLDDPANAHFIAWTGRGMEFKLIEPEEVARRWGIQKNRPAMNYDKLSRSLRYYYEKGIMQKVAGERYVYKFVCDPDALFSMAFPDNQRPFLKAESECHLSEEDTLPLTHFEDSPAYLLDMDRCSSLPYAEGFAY
# Method in brief: as §1
# HSF1 = HSF1 (Homo sapiens, UniProt Q00613 1-529); conditions: protein: recombinant; tags: N-terminal GST; chain copies: 3; dsDNA, one strand shown
# Chain of HSF1 (Q00613 whole entry): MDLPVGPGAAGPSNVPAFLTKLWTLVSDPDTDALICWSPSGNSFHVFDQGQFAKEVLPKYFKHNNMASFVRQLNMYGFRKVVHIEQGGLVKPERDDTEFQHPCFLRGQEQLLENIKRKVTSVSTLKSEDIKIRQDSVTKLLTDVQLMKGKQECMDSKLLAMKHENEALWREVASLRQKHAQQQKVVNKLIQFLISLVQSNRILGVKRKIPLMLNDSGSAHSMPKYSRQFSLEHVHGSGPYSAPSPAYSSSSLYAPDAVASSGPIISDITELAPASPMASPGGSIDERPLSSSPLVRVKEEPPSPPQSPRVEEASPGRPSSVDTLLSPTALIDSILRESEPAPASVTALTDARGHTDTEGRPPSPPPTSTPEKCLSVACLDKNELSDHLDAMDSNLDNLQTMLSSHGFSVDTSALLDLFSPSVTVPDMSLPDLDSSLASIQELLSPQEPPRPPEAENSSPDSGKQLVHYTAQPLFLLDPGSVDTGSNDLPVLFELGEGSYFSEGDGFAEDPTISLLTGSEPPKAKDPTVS
# Method in brief: as §1
# SPIC = biological target: T2, SPIC (Homo sapiens, UniProt Q8N5J4 1-248); conditions: protein: recombinant; tags: N-terminal GST; dsDNA, one strand shown
# T2 sequence: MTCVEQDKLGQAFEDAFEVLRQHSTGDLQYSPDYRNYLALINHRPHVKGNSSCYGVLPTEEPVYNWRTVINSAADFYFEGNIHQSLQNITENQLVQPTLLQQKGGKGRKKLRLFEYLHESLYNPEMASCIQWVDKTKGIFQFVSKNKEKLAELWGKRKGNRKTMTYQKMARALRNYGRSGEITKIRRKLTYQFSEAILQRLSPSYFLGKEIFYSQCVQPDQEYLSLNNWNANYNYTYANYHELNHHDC
# Method in brief: as §1
# ELF4 = ELF4 (Homo sapiens, UniProt Q99607 1-663); conditions: protein: recombinant; tags: N-terminal GST; dsDNA, one strand shown
# Chain of ELF4 (Q99607 whole entry): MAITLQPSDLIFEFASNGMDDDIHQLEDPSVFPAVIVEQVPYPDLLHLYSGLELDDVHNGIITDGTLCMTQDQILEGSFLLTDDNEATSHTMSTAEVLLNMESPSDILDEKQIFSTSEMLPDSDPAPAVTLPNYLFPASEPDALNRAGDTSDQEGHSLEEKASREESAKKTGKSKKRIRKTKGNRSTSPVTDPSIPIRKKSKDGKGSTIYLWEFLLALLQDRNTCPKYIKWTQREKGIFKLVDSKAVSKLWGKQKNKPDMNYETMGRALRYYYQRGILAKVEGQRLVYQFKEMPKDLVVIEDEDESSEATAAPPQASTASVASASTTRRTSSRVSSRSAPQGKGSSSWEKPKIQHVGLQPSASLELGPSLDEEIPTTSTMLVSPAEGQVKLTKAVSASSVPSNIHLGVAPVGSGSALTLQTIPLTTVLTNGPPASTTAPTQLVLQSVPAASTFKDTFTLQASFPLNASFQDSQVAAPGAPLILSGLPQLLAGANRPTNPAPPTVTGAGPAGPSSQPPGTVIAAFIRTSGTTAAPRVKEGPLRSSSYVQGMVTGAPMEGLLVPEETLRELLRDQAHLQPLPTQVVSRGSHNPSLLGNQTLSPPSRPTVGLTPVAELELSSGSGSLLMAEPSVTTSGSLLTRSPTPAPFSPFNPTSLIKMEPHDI
# Method in brief: as §1
# ELK4 = biological target: T3, ELK4 (Homo sapiens, UniProt P28324-2 1-405); conditions: protein: recombinant; tags: N-terminal GST; dsDNA, one strand shown
# T3 sequence: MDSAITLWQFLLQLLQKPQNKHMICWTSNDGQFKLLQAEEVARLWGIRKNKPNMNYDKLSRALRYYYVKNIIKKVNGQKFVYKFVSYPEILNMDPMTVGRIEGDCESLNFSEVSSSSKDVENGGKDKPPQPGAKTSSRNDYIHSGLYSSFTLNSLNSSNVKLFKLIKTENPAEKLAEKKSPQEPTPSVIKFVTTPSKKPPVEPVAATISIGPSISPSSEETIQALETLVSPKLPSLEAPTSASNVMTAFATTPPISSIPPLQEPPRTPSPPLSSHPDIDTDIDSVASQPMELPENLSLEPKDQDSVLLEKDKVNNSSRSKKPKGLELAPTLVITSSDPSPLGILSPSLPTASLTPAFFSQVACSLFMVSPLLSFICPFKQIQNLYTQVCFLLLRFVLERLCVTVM
# Method in brief: as §1
# ETV2 = biological target: T4, ETV2 (Homo sapiens, UniProt O00321 1-342); conditions: protein: recombinant; tags: N-terminal GST; dsDNA, one strand shown
# T4 sequence: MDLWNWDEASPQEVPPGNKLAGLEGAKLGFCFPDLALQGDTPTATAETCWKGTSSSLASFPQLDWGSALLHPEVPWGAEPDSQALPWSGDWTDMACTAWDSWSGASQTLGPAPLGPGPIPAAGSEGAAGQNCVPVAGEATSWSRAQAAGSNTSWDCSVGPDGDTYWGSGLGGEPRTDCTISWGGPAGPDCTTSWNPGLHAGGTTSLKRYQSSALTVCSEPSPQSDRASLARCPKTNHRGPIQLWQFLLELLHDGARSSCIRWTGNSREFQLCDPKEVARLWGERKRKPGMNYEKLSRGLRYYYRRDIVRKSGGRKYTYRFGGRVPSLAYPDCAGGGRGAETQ
# Method in brief: as §1
# ELF3 = biological target: T5, ELF3 (Homo sapiens, UniProt P78545 1-371); conditions: protein: recombinant; tags: N-terminal GST; dsDNA, one strand shown
# T5 sequence: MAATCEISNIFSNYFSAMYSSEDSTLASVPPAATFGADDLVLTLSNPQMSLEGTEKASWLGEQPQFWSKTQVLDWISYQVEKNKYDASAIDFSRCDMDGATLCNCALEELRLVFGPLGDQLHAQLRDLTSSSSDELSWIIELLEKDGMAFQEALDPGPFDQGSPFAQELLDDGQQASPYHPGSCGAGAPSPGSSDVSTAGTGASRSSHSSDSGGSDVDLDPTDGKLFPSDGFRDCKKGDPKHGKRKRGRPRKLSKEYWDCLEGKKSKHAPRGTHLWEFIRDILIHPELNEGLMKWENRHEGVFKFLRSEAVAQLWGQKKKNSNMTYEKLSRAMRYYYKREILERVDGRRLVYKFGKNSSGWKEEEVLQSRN
# Method in brief: as §1
# CRX = CRX (Homo sapiens, UniProt O43186 1-299); conditions: protein: recombinant; tags: N-terminal GST; dsDNA, one strand shown
# Chain of CRX (O43186 whole entry): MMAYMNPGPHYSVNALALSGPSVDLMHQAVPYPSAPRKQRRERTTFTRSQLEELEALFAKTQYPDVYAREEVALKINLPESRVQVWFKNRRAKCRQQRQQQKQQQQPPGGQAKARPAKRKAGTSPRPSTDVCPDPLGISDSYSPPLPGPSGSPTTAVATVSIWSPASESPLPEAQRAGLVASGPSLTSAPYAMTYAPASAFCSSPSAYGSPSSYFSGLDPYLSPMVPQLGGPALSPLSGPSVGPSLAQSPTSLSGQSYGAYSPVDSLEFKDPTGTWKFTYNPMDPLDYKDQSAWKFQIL
# Method in brief: as §1
# ETV1 = ETV1 (Homo sapiens, UniProt P50549 1-477); conditions: protein: recombinant; tags: N-terminal GST; dsDNA, one strand shown
# Chain of ETV1 (P50549 whole entry): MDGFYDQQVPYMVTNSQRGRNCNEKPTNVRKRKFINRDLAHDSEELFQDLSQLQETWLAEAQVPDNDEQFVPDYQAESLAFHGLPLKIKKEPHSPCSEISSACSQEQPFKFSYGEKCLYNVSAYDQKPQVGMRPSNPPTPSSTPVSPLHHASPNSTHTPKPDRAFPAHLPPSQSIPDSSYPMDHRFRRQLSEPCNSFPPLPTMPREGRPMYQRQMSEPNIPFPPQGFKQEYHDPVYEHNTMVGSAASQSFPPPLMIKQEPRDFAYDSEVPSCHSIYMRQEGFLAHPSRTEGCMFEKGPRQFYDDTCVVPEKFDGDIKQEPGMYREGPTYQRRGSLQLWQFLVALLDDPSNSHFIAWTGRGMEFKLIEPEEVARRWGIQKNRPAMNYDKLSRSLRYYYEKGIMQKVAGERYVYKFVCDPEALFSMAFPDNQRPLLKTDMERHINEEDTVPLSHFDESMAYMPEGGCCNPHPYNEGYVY
# Method in brief: as §1
# ERF = biological target: T6, ERF (Homo sapiens, UniProt P50548 1-548); conditions: protein: recombinant; tags: N-terminal GST; dsDNA, one strand shown
# T6 sequence: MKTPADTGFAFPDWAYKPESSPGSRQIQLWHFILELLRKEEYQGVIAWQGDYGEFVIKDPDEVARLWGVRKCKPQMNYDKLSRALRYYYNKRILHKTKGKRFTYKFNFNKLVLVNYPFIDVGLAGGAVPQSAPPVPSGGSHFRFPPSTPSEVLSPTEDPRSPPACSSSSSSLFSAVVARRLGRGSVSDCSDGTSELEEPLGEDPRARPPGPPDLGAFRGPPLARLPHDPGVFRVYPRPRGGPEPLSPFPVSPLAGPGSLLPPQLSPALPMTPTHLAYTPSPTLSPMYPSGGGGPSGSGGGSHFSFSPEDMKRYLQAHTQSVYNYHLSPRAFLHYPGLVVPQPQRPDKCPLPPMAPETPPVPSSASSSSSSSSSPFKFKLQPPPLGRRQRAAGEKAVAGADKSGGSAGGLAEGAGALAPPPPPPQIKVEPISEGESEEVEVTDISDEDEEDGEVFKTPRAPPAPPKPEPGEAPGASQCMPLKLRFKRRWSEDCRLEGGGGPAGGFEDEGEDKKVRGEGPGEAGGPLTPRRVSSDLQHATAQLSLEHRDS
# Method in brief: as §1
# ETV3L = biological target: T7, ETV3L (Homo sapiens, UniProt Q6ZN32 1-361); conditions: protein: recombinant; tags: N-terminal GST; dsDNA, one strand shown
# T7 sequence: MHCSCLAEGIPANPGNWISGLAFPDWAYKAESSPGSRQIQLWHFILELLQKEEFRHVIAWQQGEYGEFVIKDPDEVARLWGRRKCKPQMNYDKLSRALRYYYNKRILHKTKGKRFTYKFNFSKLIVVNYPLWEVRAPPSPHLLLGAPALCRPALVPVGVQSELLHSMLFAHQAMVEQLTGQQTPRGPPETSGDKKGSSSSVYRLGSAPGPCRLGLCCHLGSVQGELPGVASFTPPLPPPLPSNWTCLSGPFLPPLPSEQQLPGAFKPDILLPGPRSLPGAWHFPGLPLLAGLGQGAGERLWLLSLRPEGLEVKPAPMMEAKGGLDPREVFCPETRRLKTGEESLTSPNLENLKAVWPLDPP
# Method in brief: as §1
# ETS2 = biological target: T8, ETS2 (Homo sapiens, UniProt P15036 1-469); conditions: protein: recombinant; tags: N-terminal GST; dsDNA, one strand shown
# T8 sequence: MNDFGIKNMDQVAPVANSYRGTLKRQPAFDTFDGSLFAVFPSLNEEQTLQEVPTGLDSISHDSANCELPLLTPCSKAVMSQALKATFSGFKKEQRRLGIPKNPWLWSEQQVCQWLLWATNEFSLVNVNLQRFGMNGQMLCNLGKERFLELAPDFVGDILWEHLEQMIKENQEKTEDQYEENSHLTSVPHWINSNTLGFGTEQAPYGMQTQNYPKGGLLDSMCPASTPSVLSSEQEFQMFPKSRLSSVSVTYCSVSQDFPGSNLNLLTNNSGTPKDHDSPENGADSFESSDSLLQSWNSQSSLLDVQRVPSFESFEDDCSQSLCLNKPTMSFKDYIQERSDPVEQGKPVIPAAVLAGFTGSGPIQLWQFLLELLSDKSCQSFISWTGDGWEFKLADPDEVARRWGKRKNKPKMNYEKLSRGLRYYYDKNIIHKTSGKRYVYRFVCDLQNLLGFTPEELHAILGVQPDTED
# Method in brief: as §1
# SPDEF = biological target: T9, SPDEF (Homo sapiens, UniProt O95238 1-335); conditions: protein: recombinant; tags: N-terminal GST; dsDNA, one strand shown
# T9 sequence: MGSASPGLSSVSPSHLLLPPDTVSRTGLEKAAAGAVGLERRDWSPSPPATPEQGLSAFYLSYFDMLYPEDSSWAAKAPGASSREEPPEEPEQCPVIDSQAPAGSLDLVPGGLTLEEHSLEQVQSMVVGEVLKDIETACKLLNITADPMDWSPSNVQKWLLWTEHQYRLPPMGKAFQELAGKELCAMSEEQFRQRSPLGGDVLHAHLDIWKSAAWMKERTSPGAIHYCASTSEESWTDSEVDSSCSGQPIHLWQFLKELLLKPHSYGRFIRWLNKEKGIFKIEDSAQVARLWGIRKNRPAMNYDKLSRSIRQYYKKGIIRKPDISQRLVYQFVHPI
# Method in brief: as §1
# ETV7 = biological target: T10, ETV7 (Homo sapiens, UniProt Q9Y603 1-341); conditions: protein: recombinant; tags: N-terminal GST; dsDNA, one strand shown
# T10 sequence: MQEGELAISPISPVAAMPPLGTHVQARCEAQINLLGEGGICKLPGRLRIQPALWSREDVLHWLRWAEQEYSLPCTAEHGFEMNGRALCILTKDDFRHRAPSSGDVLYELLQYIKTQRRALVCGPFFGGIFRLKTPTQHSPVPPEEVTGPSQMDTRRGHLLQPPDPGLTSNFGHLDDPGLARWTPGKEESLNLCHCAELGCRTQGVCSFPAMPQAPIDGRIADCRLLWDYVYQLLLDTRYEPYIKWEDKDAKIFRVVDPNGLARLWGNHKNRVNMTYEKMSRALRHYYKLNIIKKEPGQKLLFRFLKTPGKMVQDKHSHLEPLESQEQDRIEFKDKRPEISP
# Method in brief: as §1
# ELF5 = biological target: T11, ELF5 (Homo sapiens, UniProt Q9UKW6-2 1-255); conditions: protein: recombinant; tags: N-terminal GST; dsDNA, one strand shown
# T11 sequence: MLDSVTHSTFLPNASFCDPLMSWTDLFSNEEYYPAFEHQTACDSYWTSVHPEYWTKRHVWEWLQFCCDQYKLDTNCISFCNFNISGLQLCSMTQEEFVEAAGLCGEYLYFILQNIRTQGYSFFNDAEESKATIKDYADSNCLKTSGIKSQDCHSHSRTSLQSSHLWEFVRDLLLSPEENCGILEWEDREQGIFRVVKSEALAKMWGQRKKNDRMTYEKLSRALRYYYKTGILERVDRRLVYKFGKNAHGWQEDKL
# Method in brief: as §1
# ETV3 = biological target: T12, ETV3 (Homo sapiens, UniProt P41162-2 1-143); conditions: protein: recombinant; tags: N-terminal GST; dsDNA, one strand shown
# T12 sequence: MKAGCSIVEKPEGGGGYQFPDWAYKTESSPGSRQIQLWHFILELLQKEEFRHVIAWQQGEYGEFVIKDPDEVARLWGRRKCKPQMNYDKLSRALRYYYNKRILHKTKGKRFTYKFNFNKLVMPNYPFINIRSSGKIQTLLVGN
# Method in brief: as §1
# ETV6 = ETV6 (Homo sapiens, UniProt P41212 1-452); conditions: protein: recombinant; tags: N-terminal GST; dsDNA, one strand shown
# Chain of ETV6 (P41212 whole entry): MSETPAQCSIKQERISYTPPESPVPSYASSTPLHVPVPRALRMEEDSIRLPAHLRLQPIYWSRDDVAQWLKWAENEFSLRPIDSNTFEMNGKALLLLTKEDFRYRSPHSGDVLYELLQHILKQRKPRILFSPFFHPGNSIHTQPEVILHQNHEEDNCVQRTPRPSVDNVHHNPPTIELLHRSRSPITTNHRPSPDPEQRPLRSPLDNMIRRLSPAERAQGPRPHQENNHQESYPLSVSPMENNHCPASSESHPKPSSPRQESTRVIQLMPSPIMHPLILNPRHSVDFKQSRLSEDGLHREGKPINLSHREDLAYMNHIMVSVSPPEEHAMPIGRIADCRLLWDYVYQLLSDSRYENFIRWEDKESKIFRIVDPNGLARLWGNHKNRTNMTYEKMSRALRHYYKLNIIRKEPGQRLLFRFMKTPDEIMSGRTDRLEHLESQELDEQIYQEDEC
# Method in brief: as §1
sequence,measurement,setting,value
TTCTTA,binding signal,FEV,"1.32 fold enrichment (6-mer frequency, TF over GST control)"
same,binding signal,ETV5,"1.33 fold enrichment (6-mer frequency, TF over GST control)"
same,binding signal,HSF1,"1.85 fold enrichment (6-mer frequency, TF over GST control)"
same,binding signal,SPIC,"1.71 fold enrichment (6-mer frequency, TF over GST control)"
same,binding signal,ELF4,"1.41 fold enrichment (6-mer frequency, TF over GST control)"
same,binding signal,ELK4,"1.5 fold enrichment (6-mer frequency, TF over GST control)"
same,binding signal,ETV2,"1.36 fold enrichment (6-mer frequency, TF over GST control)"
same,binding signal,ELF3,"1.47 fold enrichment (6-mer frequency, TF over GST control)"
same,binding signal,CRX,"2.21 fold enrichment (6-mer frequency, TF over GST control)"
same,binding signal,ETV1,"1.36 fold enrichment (6-mer frequency, TF over GST control)"
same,binding signal,ERF,"1.21 fold enrichment (6-mer frequency, TF over GST control)"
same,binding signal,ETV3L,"1.4 fold enrichment (6-mer frequency, TF over GST control)"
same,binding signal,ETS2,"1.24 fold enrichment (6-mer frequency, TF over GST control)"
same,binding signal,SPDEF,"1.4 fold enrichment (6-mer frequency, TF over GST control)"
same,binding signal,ETV7,"1.38 fold enrichment (6-mer frequency, TF over GST control)"
same,binding signal,ELF5,"1.35 fold enrichment (6-mer frequency, TF over GST control)"
same,binding signal,ETV3,"1.34 fold enrichment (6-mer frequency, TF over GST control)"
same,binding signal,ETV6,"1.4 fold enrichment (6-mer frequency, TF over GST control)"

# Source: paper PMC7862700, “An all-to-all approach to the identification of sequence-specific readers for epigenetic DNA modifications on cytosine”
